From PubChem BioAssay AID485297 (National Center for Advancing Translational Sciences (NCATS), 2010)
The whole screen tested about 320,000 compounds, of which about 9,100 (2.8%) were called active. Inconclusive results (about 3%) are left out. The call rests on the fitted dose curve; in most records, active means well fitted activation curve with a large enough effect; inconclusive means small, poorly fitted or top-dose-only effect; inactive means no such curve, though single readings can be large or run the other way. For the sample, actives were picked, then their nearest neighbours and some compounds at random.

Assay: qHTS Assay for Rab9 Promoter Activators; further: nearly all actives have a fitted effect of over 60% in size; on activation, negative = inhibition: % of control where 0% means no effect
Conditions: Huh7 Rab9 promoter-luciferase reporter, luminescence, 24 h; series mostly up to 9.22 µM; activation, negative = inhibition: at the top concentration
Method in brief: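 Huh7 cells stably carrying a Rab9 promoter-luciferase reporter, 1500 cells per well in OP-MEM I with 10% FBS, treated with compound 24 hours at 37C. Luciferase activity read by luminescence after 10 minutes with Amplite reagent.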
Potency means the concentration at half of the fitted maximal effect.

SMILES	activation, negative = inhibition	Potency
O=C(CCSc1ccccc1)N1CCN(c2ccccc2F)CC1	–	3550 nM (active)
CCSc1ccccc1C(=O)Nc1ccc2c(c1)OCO2	23.9% (inactive)	–
COc1ccc(NS(=O)(=O)c2ccc(C)c(C(=O)NCC(c3cccs3)N3CCOCC3)c2)cc1 (stereo unspecified)	0.739% (inactive)	–
CN(C)c1nc(-c2cccnc2)nc(-c2ccc(Cl)cc2)c1C#N	3.11% (inactive)	–
Clc1ccc(Cc2nnc(-c3cccs3)o2)cc1	23.6% (inactive)	–
CCn1c2ccc(F)cc2c2nnc(SCCN3CCOCC3)nc21	0.369% (inactive)	–
Cc1ccc(-c2csc(NC(=O)c3cccs3)n2)cc1	–	3550 nM (active)
Cc1cc(C(=O)COc2ccc(Br)cc2F)c(C)n1C1CC1	18.2% (inactive)	–
C/C(=N\NC(=S)Nc1ccc(C)cc1)c1cc2ccccc2o1	-2.42% (inactive)	–
C=CCNc1cnn(-c2ccc(C)cc2)c(=O)c1Cl	–	3550 nM (active)
CCS(=O)(=O)Nc1cccc(-c2cc(-c3ccccc3)c3cc(C)ccc3n2)c1	-3.65% (inactive)	–
Cc1ccc(SCCSc2ncccn2)cc1	–	2000 nM (active)
COc1ccc(C2=NOC(COC(=O)c3ccc4ccccc4n3)C2)cc1 (stereo unspecified)	-1.87% (inactive)	–
CCOc1ncccc1C(=O)OCC(=O)Nc1cccc(S(=O)(=O)N2CCCCCC2)c1	-0.596% (inactive)	–
COc1ccc(C)cc1NC(=O)CCCN1C(=O)NC(C)(C)C1=O	2.01% (inactive)	–
OC(COc1ccc(F)cc1Cl)CN1CCc2ccccc2C1 (stereo unspecified)	2.79% (inactive)	–
COc1ccc(/C(C)=N/Nc2cc(C(F)(F)F)ccc2Cl)c(OC)c1	-5.83% (inactive)	–
O=C(CCNC(=O)c1ccc(Br)cc1)NCCCc1ccccc1	-0.377% (inactive)	–
Cc1nc(NC(=O)c2ccc3c(c2)OCCO3)ccc1Br	–	562 nM (active)
CCOc1ccc(C(C)NC(=O)CN2C(=O)NC3(CCCCC3)C2=O)cc1OCC (stereo unspecified)	-4.04% (inactive)	–
COn1c(-c2ccc(Cl)cc2Cl)nc2ncccc21	-2.3% (inactive)	–
COc1ccc(C(=O)Nc2ccc(F)cc2F)cc1	–	2510 nM (active)
Cc1ccc(-c2nc(C#N)c(NCCCn3ccnc3)o2)cc1	–	3980 nM (active)
CCC(=O)Nc1sc(C(=O)Nc2ccccc2)c(C)c1C(=O)OC	–	891 nM (active)

SMILES	activation, negative = inhibition	Potency
O=C(NNC(=S)Nc1ccc(Br)cc1Cl)c1ccco1	–	2820 nM (active)
Cc1ccc(NC(=O)CN2CCC(C(N)=O)CC2)cc1[N+](=O)[O-]	18.2% (inactive)	–
CCc1ccc(OCC(=O)OCC(=O)c2c(N)n(C)c(=O)n(C)c2=O)cc1	-0.827% (inactive)	–
COC(=O)c1sc(NC(=O)COC(=O)C2CCC2)c(C(=O)OC)c1C	1.11% (inactive)	–
O=C(CSc1nnnn1C1CCCC1)N1CCCCC1	–	3160 nM (active)
O=C(CNC(=O)c1ccc(F)cc1)c1ccccc1	–	794 nM (active)
CCN(CC)c1ccc(/C=N/NC(=O)CNC(=O)c2cccs2)cc1	11.8% (inactive)	–
O=C(c1ccc(Cl)c(S(=O)(=O)N2CCCCCC2)c1)N1CCN(c2ccc(O)cc2)CC1	2.27% (inactive)	–
O=C(c1ccc(F)cc1)N1CCCC(c2nc(-c3cccs3)no2)C1 (stereo unspecified)	1.08% (inactive)	–
CC(C)Oc1ccc(C(=O)NCC(=O)Nc2ccc3c(c2)CCC3)cc1	-4.39% (inactive)	–
O=S(=O)(c1ccc(SCc2ccccc2)nc1)N1CCCCCC1	-1.04% (inactive)	–
CC(C)(C)C1C/C(=C/c2ccco2)C(=O)/C(=C/c2ccco2)C1 (stereo unspecified)	-4.64% (inactive)	–
CN(c1ccccc1)S(=O)(=O)c1cccc(NC(=O)Cc2ccc(Cl)cc2)c1	-4.08% (inactive)	–
CC(=O)Nc1ccc(S(=O)(=O)N(C)c2nc3ccccc3nc2Cl)cc1	-2.81% (inactive)	–
Cc1ccc(C)c(NC(=O)CN(C)C(=O)c2ccc3ncsc3c2)c1	1.46% (inactive)	–
O=C(CN1CCN(c2ccccc2O)CC1)NC(=O)NCc1ccccc1	0.0733% (inactive)	–
CCC[C@H]1CCCC/C=C\CCCC(=O)OCCN1C(=O)OC(C)(C)C	-5.47% (inactive)	–
O=C(/C=C/c1cnc2ccccc2n1)NC1CCCCCC1	–	3160 nM (active)
Cc1ccc(C)c(NC(=O)c2ccc3nccnc3c2)c1	9.71% (inactive)	–
COc1ccc(NC(=O)Cn2cc(C(=O)c3ccncc3)c(=O)c3cc(C)ccc32)cc1Cl	-3.25% (inactive)	–
O=C(OCc1cc(=O)n2ccsc2n1)C1(c2ccc(Cl)cc2)CC1	-7.77% (inactive)	–
CCOCCCn1c(SCC(=O)Nc2cc(OC)ccc2OC)nc2ccccc2c1=O	-1.67% (inactive)	–
COc1ccc(C(=O)Nc2ccc(N3CCC(C)CC3)cc2)cc1Br	0.157% (inactive)	–
Cc1ccc(N(CC(=O)NCC2CCCO2)C(=O)CNS(=O)(=O)c2ccc(Cl)cc2)cc1 (stereo unspecified)	3.13% (inactive)	–

SMILES	activation, negative = inhibition	Potency
C=C(C)C1CC=C(C)/C(=N\NC(=O)CNc2ccccc2OC)C1 (stereo unspecified)	18.6% (inactive)	–
Cn1c(S(=O)(=O)O)nc2ccccc21	0.212% (inactive)	–
O=C(NC1CC1)c1ccc2c(c1)NC(=O)c1ccccc1S2	0.355% (inactive)	–
CC1CC(=O)Nc2ccccc2N1C(=O)COc1ccc2cc(Br)ccc2c1 (stereo unspecified)	3.67% (inactive)	–
Nc1ccc(N=Nc2ccccc2Cl)c(N)n1	–	2820 nM (active)
COc1ccc2cc(C3=CC(=O)C[C@H](c4ccc5c(c4)OCO5)C3)ccc2c1	-6.22% (inactive)	–
CN(c1ccccc1)S(=O)(=O)c1ccc(C(=O)NCCc2ccccc2)cc1	27.2% (inactive)	–
CC(=O)c1ccc2c(c1)OCCOCCOc1ccc(C(C)=O)cc1OCCOCCO2	0.828% (inactive)	–
CCOC(=O)c1sc(=NC(=O)/C=C/c2cccs2)n(C)c1C	–	2820 nM (active)
COCCn1cnnc1SCC(=O)Nc1cccc(S(=O)(=O)N2CCCCC2)c1	-9.69% (inactive)	–
CCc1c(C)nc2cc(C)[nH]n2c1=O	1.24% (inactive)	–
COc1ccc(C2(C)ON(c3ccccc3C(F)(F)F)C2=O)cc1 (stereo unspecified)	-2.59% (inactive)	–
CCc1ccccc1S(=O)(=O)Cc1ccc(C(=O)NCCc2ccccc2)o1	4.39% (inactive)	–
C=CCN(CC=C)C(=O)CN1C(=O)c2ccccc2C1=O	2.95% (inactive)	–
CC(=O)Nc1ccc(NC(=O)COc2ccc(-c3ccccc3)cc2)cc1	-5.02% (inactive)	–
O=C(CN1CCCCCC1)Nc1ccc(Br)cc1[N+](=O)[O-]	2.95% (inactive)	–
O=C(Nc1ccc2oc(-c3ccc4ccccc4c3)nc2c1)c1cccs1	–	1260 nM (active)
CC1CCCCN1S(=O)(=O)c1ccc(C(=O)Nc2nnc(-c3cccs3)o2)cc1 (stereo unspecified)	-20.4% (inactive)	–
COc1cc(C(=O)Nc2ncccc2C)ccc1OCC(=O)N1CCOCC1	2.4% (inactive)	–
O=C(CCNC(=O)c1ccc(Br)cc1)NCC(c1ccco1)N1CCCCC1 (stereo unspecified)	-0.0856% (inactive)	–
O=C(Nc1ccc(S(=O)(=O)N2CCCCC2)cc1)C1CCN(C(=O)c2ccc(F)cc2)CC1	-6.42% (inactive)	–
Cc1ccc(S(=O)(=O)Nc2nc3ccccc3s2)cc1[N+](=O)[O-]	-15% (inactive)	–
CCn1c(SCC(=O)Nc2ccc3c(c2)OCCO3)nnc1C(C)C	0.546% (inactive)	–
